From PubChem BioAssay (EPA / NIEHS) come the findings set out here.

Several values for one entry are separate records, joined by “and”; a condition that tells them apart may be missing. Equal values may be shown once. Records with an inconclusive call do not appear. Activity calls are given as the source filed them. The calls were made as follows, unless noted: active = hit-call score of the fitted dose curve at least 0.9, where 1 is the maximum; inactive = score below 0.9.

A word on the AC50: it is the concentration giving half of the maximal activity seen.

For assay [1], the target named is Estrogen receptor (Homo sapiens) (UniProt P03372). The assay can be described thus: CCTE_Deisenroth_AIME_96WELL_LUC_Inactive: CCTE's 96-well Estrogen Receptor Transactivation Assay without AIME metabolic competence (ERTA luciferase; metabolism negative), Deisenroth Lab (AID 2284025; active = hit-call score of the fitted dose curve at least 0.9, where 1 is the maximum). The method in brief:
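Metabolism-negative arm: chemicals (0.002–200 uM, 10 points) incubated 2 h with alginate-water microspheres, then medium moved onto VM7Luc4E2 cells for 24 h luciferase read-out. Positive direction vs 17beta-estradiol; n≥4 experiments.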

Assay [2] is described as follows: CCTE_Shafer_MEA_acute_cross_correlation_HWHM: CCTE's Neural Acute Assay for Cross Correlation at Half Width at Half Maximum, Shafer Lab (AID 2284026).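 Also: percent change per well from pre-dose baseline in spike cross-correlogram half width; hits are a decrease in cross-correlogram half width relative to DMSO.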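 As to outcome: spontaneous network firing of rat primary cortical neurons on multiwell microelectrode arrays.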 The method in brief:
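Per-well percent change in cross-correlogram half width at half maximum, derived from 40-min recordings before and after compound (0.03-40 uM) at 37 C. Cultures were rat cortical neurons, DIV 13 or 15, with adaptive spike detection at 8x rms.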

A short description of assay [3]: CCTE_Shafer_MEA_acute_synchrony_index: CCTE's Neural Acute Assay for Synchrony, Shafer Lab (AID 2284027).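 Also: network synchrony index of spontaneous spiking in primary rat cortical neurons on MEAs; fitted for loss of signal so actives lower synchrony relative to DMSO.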 Put shortly:
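Acute exposure of rat primary cortical neurons (DIV 13 or 15) at 0.03-40 uM. Synchrony index, 40 min before vs after, as % change relative to DMSO control.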

Assay [4] is described as follows: CCTE_Deisenroth_AIME_96WELL_CTox_Active: Cytotoxicity Assessment (CTOX) in CCTE's 96-well Estrogen Receptor Transactivation Assay with AIME metabolic competence (metabolism positive), Deisenroth Lab (AID 2284028; active = hit-call score of the fitted dose curve at least 0.9, where 1 is the maximum). The method in brief:
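Cytotoxicity in VM7Luc4E2 breast cells after 24 h exposure to medium from a 2 h metabolic pre-incubation with induced rat hepatic S9 in alginate microspheres; fluorescent live-cell protease readout, 10-point series 0.002–200 uM, n=4.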

Assay [5] is described as follows: CCTE_Deisenroth_AIME_96WELL_CTox_Inactive: Cytotoxicity Assessment (CTOX) in CCTE's 96-well Estrogen Receptor Transactivation Assay without AIME metabolic competence (metabolism negative), Deisenroth Lab (AID 2284029; active = hit-call score of the fitted dose curve at least 0.9, where 1 is the maximum). The method in brief:
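Cytotoxicity in VM7Luc4E2 breast cells was scored as loss of fluorescent signal from a live-cell protease substrate 24 h after exposure, using bidirectional curve fitting. Test media came from a 2 h metabolism-negative pre-incubation (alginate-water, no hepatic S9) of compounds at 0.002-200 uM, with at least four replicates.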

Assay [6] is described as follows: CCTE_Shafer_MEA_dev_firing_rate_mean: CCTE's Neural Network Formation Assay for Mean Firing Rate, Shafer Lab (AID 2284031).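 As to AC50: curve fitted for loss of firing so AC50 reflects decreased mean firing rate.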 The method in brief:
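Extracellular spike frequency, AUC over DIV 5–12 recordings, in rat cortical neuron MEA cultures dosed from plating; loss direction vs DMSO.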

Assay [7] is described as follows: CCTE_Shafer_MEA_dev_per_burst_spike_percent: CCTE's Neural Network Formation Assay for Percent of Spikes in a Burst, Shafer Lab (AID 2284032).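 As to AC50: fitted as a decrease in burst spike percentage below DMSO baseline.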 Put shortly:
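Value is trapezoidal AUC over recordings on days 5, 7, 9 and 12 of the well-mean fraction of spikes falling in single-electrode bursts; rat cortical cultures exposed continuously from plating, treatment renewed DIV 5 and 9, fitted downward against DMSO.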

Assay [8] in a line: CCTE_Shafer_MEA_dev_active_electrodes_number: CCTE's Neural Network Formation Assay for Number of Active Electrodes, Shafer Lab (AID 2284040; active = hit-call score of the fitted dose curve at least 0.9, where 1 is the maximum;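 as to AC50: potency for loss of active electrodes versus DMSO so lower counts are hits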). Put shortly: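 Developing rat cortical networks on MEAs, exposed DIV 0–12. Value is the AUC of active-electrode counts (≥5 spikes/min) from days 5, 7, 9, 12, relative to DMSO.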
The nature of assay [9]: CCTE_Shafer_MEA_dev_burst_rate: CCTE's Neural Network Formation Assay for Burst Rate, Shafer Lab (AID 2284042).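 As to AC50: potency for loss of burst rate below DMSO control.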 The method in brief: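 Exposure ran continuously over 12 days of network development in rat cortical cultures, with compound refreshed during full media changes on DIV 5 and 9. Single-electrode bursts per recording time, well-mean over active electrodes, trapezoidal AUC across days 5–12, fitted downward relative to DMSO.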

A short description of assay [10]: CCTE_Shafer_MEA_dev_bursting_electrodes_number: CCTE's Neural Network Formation Assay for Number of Bursting Electrodes, Shafer Lab (AID 2284043; active = hit-call score of the fitted dose curve at least 0.9, where 1 is the maximum;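 as to AC50: potency is for loss of bursting electrodes relative to DMSO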). Put shortly:
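Number of electrodes reaching ≥1 burst every 2 min was recorded at DIV 5, 7, 9 and 12 and collapsed as trapezoidal area under the curve. Cultures were rat cortical neurons on MEA plates, dosed continuously from plating with medium and treatment refreshed on DIV 5 and 9.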

A short description of assay [11]: CCTE_Shafer_MEA_dev_per_burst_interspike_interval: CCTE's Neural Network Formation Assay for Burst Interspike Interval, Shafer Lab (AID 2284044).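 As to AC50: potency for a decrease of within-burst interspike interval below DMSO level.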 Put shortly:
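Mean interspike interval within single-electrode bursts, averaged over bursting electrodes, from rat cortical cultures on MEA plates recorded on days 5, 7, 9 and 12. Continuous compound exposure from plating; trapezoidal AUC fitted downward relative to DMSO.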

Assay [12] can be described thus: CCTE_Shafer_MEA_dev_burst_duration_mean: CCTE's Neural Network Formation Assay for Mean Burst Duration, Shafer Lab (AID 2284045).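 As to AC50: curve fitted for loss meaning shorter burst duration than DMSO.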 Put shortly:
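Mean single-electrode burst duration (first to last spike), averaged over bursting electrodes per well, then integrated as area-under-curve across recordings at days 5, 7, 9 and 12. Rat cortical cultures on MEAs, compound present from plating, refreshed at feeds.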

Assay [13] in a line: CCTE_Shafer_MEA_dev_interburst_interval_mean: CCTE's Neural Network Formation Assay for Mean Interburst Interval, Shafer Lab (AID 2284046).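 Also: curve fitted for decrease in interburst interval relative to DMSO.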 The method in brief: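 Primary rat cortical neurons on PEI-coated 48-well MEA plates (laminin added with cells at plating) (16 electrodes/well), exposed from plating day 0 with renewal at DIV 5 and 9. Mean inter-burst interval averaged over bursting electrodes, AUC across days 5, 7, 9, 12; DMSO baseline.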

Assay [14] can be described thus: CCTE_Shafer_MEA_dev_inter_network_spike_interval_mean: CCTE's Neural Network Formation Assay for Mean Inter-network Spike Interval, Shafer Lab (AID 2284047).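 As to AC50: potency for a decrease in mean inter-network spike interval below DMSO.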 Put shortly:
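Mean time between consecutive network-spike peaks, recorded extracellularly (adaptive spike detection) on DIV 5, 7, 9 and 12, summarized as trapezoidal AUC. Rat cortical cultures on MEAs dosed continuously days 0–12, re-dosed at feeds; loss-of-signal fit relative to DMSO.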

A short description of assay [15]: CCTE_Shafer_MEA_dev_network_spike_number: CCTE's Neural Network Formation Assay for Number of Network Spikes, Shafer Lab (AID 2284048).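 Also: synchronized bursts across electrodes counted on days 5 7 9 12 and integrated as AUC.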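 As to AC50: fit as a loss of signal meaning fewer network spikes than DMSO.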 The method in brief: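 Number of network spikes (coordinated firing across electrodes) recorded on days 5, 7, 9 and 12 and summarised as area under the curve. Rat cortical cultures on MEA, continuous compound exposure with full medium/treatment exchange at DIV 5 and 9.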

Assay [16] is described as follows: CCTE_Shafer_MEA_dev_network_spike_peak: CCTE's Neural Network Formation Assay for Mean Number of Electrodes in Network Spike, Shafer Lab (AID 2284049).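 As to AC50: fitted for loss of signal meaning fewer electrodes in network spikes than DMSO.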 Put shortly:
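Rat cortical primary culture, 1.5 x 10^5 cells/well, 48-well MEA (16 electrodes/well). Dosing day 0 through DIV 12, full media/compound exchange DIV 5, 9. AxIS adaptive spike detection; AUC over days 5/7/9/12; loss-of-signal vs DMSO.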

The nature of assay [17]: CCTE_Deisenroth_AIME_384WELL_CTox_Active: Cytotoxicity Assessment (CTOX) in CCTE's 384-well Estrogen Receptor Transactivation Assay with AIME metabolic competence (metabolism positive), Deisenroth Lab (AID 2284037; active = hit-call score of the fitted dose curve at least 0.9, where 1 is the maximum;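 also: chemicals first conditioned 2 h by alginate-bound induced rat liver S9 before cells; activity means signal loss indicating cell death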). Put shortly: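 Cytotoxicity in VM7Luc4E2 breast cells, 24 hour, measured as protease-substrate fluorescence loss, after 2-hour metabolic conditioning with induced rat hepatic S9 in alginate microspheres. Concentrations 0.002 - 200 uM, 10 points, bidirectional fitting.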

The nature of assay [18]: CCTE_Deisenroth_AIME_384WELL_CTox_Inactive: Cytotoxicity Assessment (CTOX) in CCTE's 384-well Estrogen Receptor Transactivation Assay without AIME metabolic competence (metabolism negative), Deisenroth Lab (AID 2284039; active = hit-call score of the fitted dose curve at least 0.9, where 1 is the maximum;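 also: cell viability via live-cell protease substrate cleaved to fluorescent probe; loss of fluorescence signal means loss of viability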). Put shortly: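 Fluorescent protease-substrate viability readout after 24 h exposure of VM7Luc4E2 cells to conditioned medium. Chemicals (0.002–200 uM) first sat 2 h over alginate-water beads, no S9. Data fitted bidirectionally, loss of signal meaning viability loss.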

Assay [19] deals with Estrogen receptor (Homo sapiens) (UniProt P03372). The assay can be described thus: CCTE_Deisenroth_AIME_384WELL_LUC_Shift: CCTE's 384-well Estrogen Receptor Transactivation Assay with AIME metabolic competence data shift (ERTA luciferase; difference in metabolism positive and negative), Deisenroth Lab (AID 2284041).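 Also: shift is response with S9 minus without S9 so positive means metabolism raised ER signal.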 Put shortly:
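Test chemicals (0.002–200 uM, 10-point) were pre-incubated 2 h with alginate microspheres containing phenobarbital/beta-naphthoflavone-induced male Sprague Dawley rat liver S9 or water, then medium was transferred to VM7Luc4E2 cells for 24 h luciferase readout; shift = S9-positive minus S9-negative normalized response.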

For assay [20] the target is unchanged. Briefly: CCTE_Deisenroth_AIME_384WELL_LUC_Inactive: CCTE's 384-well Estrogen Receptor Transactivation Assay without AIME metabolic competence (ERTA luciferase; metabolism negative), Deisenroth Lab (AID 2284038; active = hit-call score of the fitted dose curve at least 0.9, where 1 is the maximum;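 also: hits raise estrogen receptor luciferase signal so potencies reflect agonists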). The method in brief: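 Metabolism-negative mode: AIME lids stamped in alginate-water, no hepatic S9. 2 h chemical incubation → medium onto VM7Luc4E2 ERTA, 24 h. Readout luciferase luminescence; gain-of-signal fit vs 17beta-estradiol. Conc. 0.002 - 200 uM.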

Estrogen receptor (Homo sapiens), sequence (P03372 whole entry, looked up): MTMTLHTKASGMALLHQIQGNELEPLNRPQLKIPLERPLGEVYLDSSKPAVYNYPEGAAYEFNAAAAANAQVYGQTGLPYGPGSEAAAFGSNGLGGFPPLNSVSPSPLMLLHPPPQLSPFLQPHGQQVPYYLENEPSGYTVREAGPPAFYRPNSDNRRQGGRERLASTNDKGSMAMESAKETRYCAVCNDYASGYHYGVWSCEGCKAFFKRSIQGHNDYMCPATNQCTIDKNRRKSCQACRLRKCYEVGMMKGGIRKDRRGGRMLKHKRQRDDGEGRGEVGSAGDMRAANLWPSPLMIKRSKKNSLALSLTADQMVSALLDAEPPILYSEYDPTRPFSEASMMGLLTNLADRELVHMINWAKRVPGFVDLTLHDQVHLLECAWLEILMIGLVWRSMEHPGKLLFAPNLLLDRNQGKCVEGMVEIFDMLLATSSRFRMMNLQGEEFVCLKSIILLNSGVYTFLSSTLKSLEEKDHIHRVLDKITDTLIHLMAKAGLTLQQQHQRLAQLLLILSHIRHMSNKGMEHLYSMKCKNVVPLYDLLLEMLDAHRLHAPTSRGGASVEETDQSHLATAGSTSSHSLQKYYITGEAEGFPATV

As to `COc1ccc(C(c2ccc(OC)cc2)C(Cl)(Cl)Cl)cc1`, the AC50 in [1] is 3.77 µM (active); in assay [3] it was 27.4 µM (active); in assay [4] it was 102 µM (active); in assay [5], 72.4 µM (active); in assay [7], 4.51 µM (active); in assay [8], 6.74 µM (active). For the same compound, the AC50 in assay [10] was 6.57 µM (active); in assay [16], 8.43 µM (active). For the same compound, the compound was classed as inactive in assay [2], in assay [6], in [9], in assay [11], in assay [12] and in assay [13]. Moreover, the call in [14] and in assay [15] was inactive.

With `CC(C)(C)c1ccc(CSc2cnn(C(C)(C)C)c(=O)c2Cl)cc1`, the AC50 in [2] was 4.43 µM (active); in [3], 3.24 µM (active); in assay [6], 4.92 nM (active); in assay [7], 0.00382 µM (active); in assay [17], 19.8 µM (active); in assay [8] it was 0.0031 µM (active). Besides, the AC50 in assay [9] is 4.9 nM (active); in assay [10], 0.00281 µM (active); in assay [11], 4.98 nM (active); in [12], 1.67 nM (active); in [13], 3 nM (active); in assay [14], 0.0028 µM (active). The AC50 in assay [15] is 2.16 nM (active); in assay [16], 0.0022 µM (active). Besides, the result in assay [18] and in assay [19] was inactive.

Consider `CS/C(C)=N/OC(=O)N(C)SN(C)C(=O)O/N=C(\C)SC`, for which the call in [2] was inactive. In addition, the AC50 in assay [3] was 27.8 µM (active).

As for `CON(C)C(=O)Nc1ccc(Cl)c(Cl)c1`, the AC50 was 6.23 µM (active) in assay [2] and 6.56 µM (active) in [3].

Consider `CCCC1COC(Cn2cncn2)(c2ccc(Cl)cc2Cl)O1` (configuration not stated), for which the AC50 in assay [2] was 25.8 µM (active); in assay [3], 17.5 µM (active).

Turning to `CC(C)Oc1cc(-n2nc(C(C)(C)C)oc2=O)c(Cl)cc1Cl`, the result in assay [2] and in assay [3] was inactive.

`Cc1c(F)c(F)c(COC(=O)C2C(/C=C(\Cl)C(F)(F)F)C2(C)C)c(F)c1F` (configuration not stated): the AC50 in assay [2] is 28.1 µM (active); in assay [3], 0.433 µM (active); in assay [6] it was 598 nM (active); in assay [7], 1.83 µM (active); in assay [8] it was 10 µM (active); in assay [9] it was 716 nM (active). For the same compound, the values for the AC50 in assay [10] and in assay [15] were 2.72 µM (active) and 311 nM (active), respectively. The compound was classed as inactive in assay [20], in [18], in assay [19], in assay [11], in [12] and in [13]. The compound was classed as inactive in [14].

Take `CCCN(CCC)c1c([N+](=O)[O-])cc(S(N)(=O)=O)cc1[N+](=O)[O-]`: the AC50 in [2] was 10.5 µM (active); in [3], 5 µM (active).

Regarding `CCCCNC(=O)OCC#CI`, the AC50 in assay [2] was 31.7 µM (active); in [3] it was 15.5 µM (active); in [6], 3.81 µM (active) and 2.25 µM (active); in assay [7], 3.25 µM (active) and 1.37 µM (active); in assay [17] it was 145 µM (active); in assay [18], 124 µM (active). Further, the AC50 in assay [8] was 3.93 µM (active) and 1.81 µM (active); in assay [9], 3.94 µM (active) and 1.33 µM (active); in assay [10], 3.82 µM (active) and 1.48 µM (active); in assay [11], 7.65 µM (active) and 1.63 µM (active); in [12], 4.03 µM (active) and 1.28 µM (active); in assay [13], 3.24 µM (active) and 2.21 µM (active). The concentration at half-maximal activity (AC50) is 2.92 µM (active) and 1.21 µM (active) in assay [15]; 3.81 µM (active) and 1.53 µM (active) in assay [16]. The outcome in assay [19] and in assay [14] was inactive.

Regarding `Fc1ccc(Oc2ccnc3cc(Cl)cc(Cl)c23)cc1`, the compound was classed as inactive in assay [2] and in assay [3].

Regarding `CCNc1nc(Cl)nc(NC(C)C)n1`, the result in [1], in assay [6], in assay [7], in assay [17], in assay [20] and in [8] was inactive. The result in assay [19], in assay [9], in assay [10], in [11], in assay [12] and in [13] was inactive. Also, the result in assay [14], in assay [15] and in assay [16] was inactive. Further, the AC50 in [2] was 11.8 µM (active); in assay [3], 20 µM (active).
